Results taken from PubChem BioAssay (NCI).
Values joined by “and” are separate entries in the source; they are usually repeats but may differ in a detail not shown here. Equal values may be shown once. This is part of a sample that, as a whole, favours compounds with a hit. Of some 83,000 tested, about 20% had one in any assay.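 Cell lines were cultured in 96-well plates, exposed to a single compound concentration, and assessed for percent growth 48 hours later.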 Active and inactive are the calls of the source. Rule for the calls: active = growth percent below 10; inactive = the rest.

Columns and labels:
Assay in all cases: NCI-60 one-dose screen, 48 h (100 = growth as untreated, 0 = no growth, -100 = all killed)
Conditions in all cases: 10 µM
NCI-H23 lung = system: NCI-H23 lung
NCI-H522 lung = system: NCI-H522 lung
MALME-3M melanoma = system: MALME-3M melanoma
MDA-MB-231 breast = system: MDA-MB-231 breast
M14 melanoma = system: M14 melanoma
SK-MEL-5 melanoma = system: SK-MEL-5 melanoma
UACC-62 melanoma = system: UACC-62 melanoma
LOX IMVI melanoma = system: LOX IMVI melanoma
SK-MEL-28 melanoma = system: SK-MEL-28 melanoma
SR leukemia = system: SR leukemia
OVCAR-8 ovarian = system: OVCAR-8 ovarian
OVCAR-5 ovarian = system: OVCAR-5 ovarian
OVCAR-4 ovarian = system: OVCAR-4 ovarian
SK-OV-3 ovarian = system: SK-OV-3 ovarian
IGROV1 ovarian = system: IGROV1 ovarian
HS 578T breast = system: HS 578T breast
NCI/ADR-RES ovarian = system: NCI/ADR-RES ovarian
T-47D breast = system: T-47D breast
SW-620 colon = system: SW-620 colon
MCF7 breast = system: MCF7 breast

Structure (SMILES)	growth (NCI-H23 lung)	growth (NCI-H522 lung)	growth (MALME-3M melanoma)	growth (MDA-MB-231 breast)	growth (M14 melanoma)	growth (SK-MEL-5 melanoma)	growth (UACC-62 melanoma)	growth (LOX IMVI melanoma)	growth (SK-MEL-28 melanoma)	growth (SR leukemia)	growth (OVCAR-8 ovarian)	growth (OVCAR-5 ovarian)	growth (OVCAR-4 ovarian)	growth (SK-OV-3 ovarian)	growth (IGROV1 ovarian)	growth (HS 578T breast)	growth (NCI/ADR-RES ovarian)	growth (T-47D breast)	growth (SW-620 colon)	growth (MCF7 breast)
CC1=C[C@H]2O[C@@H]3C[C@@H](O)[C@](C)([C@@]2(C)CC1)[C@@]31CO1	28.4% (inactive)	31% (inactive)	21% (inactive)	42.4% (inactive)	6.68% (active)	12.1% (inactive)	44.5% (inactive)	13.6% (inactive)	27.1% (inactive)	18.1% (inactive)	27.7% (inactive)	78.9% (inactive)	32% (inactive)	22.9% (inactive)	28.3% (inactive)	37.8% (inactive)	36.1% (inactive)	29.6% (inactive)	24% (inactive)	17.6% (inactive)
NC1CCc2cc(O)c(O)cc2C1 (centres undefined)	91.8% (inactive)	92.3% (inactive)		101% (inactive)	83.5% (inactive)	87.4% (inactive)	99.4% (inactive)	70.9% (inactive)	87.1% (inactive)	-24.1% (active)	101% (inactive)	91.4% (inactive)	98.7% (inactive)	104% (inactive)	97.9% (inactive)	100% (inactive)	85.6% (inactive)	88.9% (inactive)	93.1% (inactive)	63.6% (inactive)
CCC(C)[C@H]1C(=O)O[C@H](C(C)C)C(=O)N(C)[C@@H](C(C)C)C(=O)O[C@H](C(C)C)C(=O)N(C)[C@@H](C(C)C)C(=O)O[C@H](C(C)C)C(=O)N1C (some centres undefined)	10% (inactive)	7.23% (active)	14.7% (inactive)	7.98% (active)	21.2% (inactive)	-33.5% (active)	9.22% (active)	9.79% (active)	34.4% (inactive)	8.09% (active)	14.9% (inactive)	20.7% (inactive)	20.3% (inactive)	-9.75% (active)	34.4% (inactive)	30.4% (inactive)	5.25% (active)	3.16% (active)	17.4% (inactive)	12.5% (inactive)
CC(=O)O[C@@H]1[C@@H]2O[C@H]2[C@@](C)(O)C(=O)[C@@H](C)C/C=C/[C@H]2[C@@H]3O[C@]3(C)[C@@H](C)C3[C@H](Cc4ccccc4)NC(=O)[C@@]312 (some centres undefined)	70.4% (inactive)	18.2% (inactive)	71% (inactive)	22% (inactive)	65.2% (inactive)	71% (inactive)	78.8% (inactive)	14.7% (inactive)	71% (inactive)	60.7% (inactive)	84.4% (inactive)	96.3% (inactive)	55.8% (inactive)	22.9% (inactive)	54.7% (inactive)	4.92% (active)	82% (inactive)	33.6% (inactive)	55.5% (inactive)	56.8% (inactive)
C/C=C/CC(C)C(O)[C@H](NC(=O)[C@@H]1CCCN1C(=O)C(C)(C)NC(=O)CCCCCCCCC)C(=O)N[C@@](C)(CC)C(=O)N[C@@H](CCC(N)=O)C(=O)N[C@H](CCC(N)=O)C(=O)NC(C)(C)C(=O)N[C@@](C)(CC)C(=O)N[C@@H](CCC(N)=O)C(=O)N[C@H](CC(C)C)C(=O)N[C@H](CO)CC(C)C (some centres undefined)	105% (inactive) and -48.3% (active)	101% (inactive) and -77.6% (active)	93.8% (inactive) and -92.9% (active)	106% (inactive) and -96.8% (active)	100% (inactive) and -67.5% (active)	99.9% (inactive) and -90.2% (active)	96% (inactive) and -96.8% (active)	101% (inactive) and -88.2% (active)	104% (inactive) and -100% (active)	92% (inactive) and 11.3% (inactive)	99.4% (inactive) and -48.6% (active)	106% (inactive) and -64.3% (active)	106% (inactive) and 19.2% (inactive)	111% (inactive) and -11.2% (active)	106% (inactive) and -23.2% (active)	109% (inactive) and -71.9% (active)	106% (inactive) and -38.7% (active)	95.9% (inactive) and -31.3% (active)	99.1% (inactive) and 3.5% (active)	96.1% (inactive) and -68.2% (active)
CN(CCF)/N=N/c1nc[nH]c1C(N)=O	77% (inactive)	64.2% (inactive)	37.5% (inactive)	39.5% (inactive)	23.3% (inactive)	74.6% (inactive)	31.2% (inactive)	17.5% (inactive)	49.3% (inactive)	22.3% (inactive)	27% (inactive)	62.8% (inactive)	44.2% (inactive)	-4.12% (active)	44% (inactive)	93.1% (inactive)	32.5% (inactive)	57.3% (inactive)	25.9% (inactive)	36.2% (inactive)
CC1=C2C(=C[C@@](C)(COS(C)(=O)=O)[C@@H]2O)C(=O)[C@](C)(O)C12CC2	-18.5% (active)	-6.78% (active)	-33% (active)	8.84% (active)	-8.82% (active)	-18% (active)	-67.1% (active)	-3.47% (active)	-28.4% (active)	2.86% (active)	12.5% (inactive)	1.82% (active)	-0.135% (active)	-13.9% (active)	8.2% (active)	-9.58% (active)	0.993% (active)	-0.976% (active)	11.7% (inactive)	3.13% (active)
CC1=C2C(=C[C@@](C)(COC(=O)c3ccc(S(=O)(=O)F)cc3)[C@@H]2O)C(=O)[C@](C)(O)C12CC2	-32.2% (active)	-64.5% (active)	-56.1% (active)	-16.3% (active)	-85% (active)	-82.5% (active)	-77.1% (active)	-40.2% (active)	-66.3% (active)	-0.78% (active)	-31.1% (active)	-12.4% (active)	-33.5% (active)	-24.7% (active)	-13.9% (active)	-16% (active)	-3.75% (active)	0.908% (active)	-20.5% (active)	1.68% (active)
COC1[C@@H]2C[C@H]3C(C)(C)O[C@@](C/C=C(/C)C(=O)O)(C2=O)[C@]32Oc3c(CC=C(C)C)c4c(c(O)c3C(=O)[C@H]12)C=CC(C)(C)O4 (some centres undefined)	-64.5% (active)	-68.6% (active)	-90.2% (active)	-18.3% (active)	-53.9% (active)	-98.4% (active)	-70% (active)	-97.2% (active)	-61.4% (active)	1.28% (active)	-58.5% (active)	-40% (active)	-33.7% (active)	13.7% (inactive)	-26% (active)	22.9% (inactive)	-10.9% (active)	-27.2% (active)	-14.7% (active)	-78.8% (active)
COC(=O)[C@H]1[C@@H](O)[C@@]2(O)c3c(OC)cc(OC)cc3O[C@@]2(c2ccc(OC)cc2)[C@@H]1c1ccccc1	-12% (active)	-28.7% (active)	-21.8% (active)	-5.45% (active)	-1.79% (active)	-55.8% (active)	-14.9% (active)	-38.6% (active)	-19.2% (active)	13.2% (inactive)	-11.6% (active)	-6.47% (active)	2.23% (active)	-12.2% (active)	-17.3% (active)	-5.48% (active)	0.819% (active)	-11.7% (active)	3.66% (active)	-0.926% (active)
C/C=C/CC(C)C(O)[C@H](NC(=O)[C@@H]1CCCN1C(=O)C(C)(C)NC(=O)CCCCCCC)C(=O)N[C@@](C)(CC)C(=O)N[C@@H](CCC(N)=O)C(=O)N[C@H](CCC(N)=O)C(=O)NC(C)(C)C(=O)NC(C)(C)C(=O)N[C@@H](CCC(N)=O)C(=O)N[C@H](CC(C)C)C(=O)N[C@H](CO)CC(C)C (some centres undefined)	16.4% (inactive)	103% (inactive) and -8.57% (active)	109% (inactive) and -65.1% (active)	108% (inactive) and -6.87% (active)	103% (inactive) and 25.1% (inactive)	100% (inactive) and -65.7% (active)	103% (inactive) and 19.2% (inactive)	33.2% (inactive)	107% (inactive) and -74.9% (active)	92.9% (inactive) and 0.907% (active)	106% (inactive) and 24.6% (inactive)	114% (inactive) and 40% (inactive)	108% (inactive) and 44.5% (inactive)	101% (inactive) and 52.6% (inactive)	113% (inactive) and 46.4% (inactive)	110% (inactive) and -10.8% (active)	106% (inactive) and 48.9% (inactive)	102% (inactive) and 7.2% (active)	103% (inactive) and 31.6% (inactive)	93.3% (inactive) and 4.76% (active)
COc1cc2c(O[C@@H]3OC[C@H](O)[C@H](O)[C@H]3O)c3c(c(-c4ccc5c(c4)OCO5)c2cc1OC)C(=O)OC3	72.8% (inactive)	13.5% (inactive)	54.4% (inactive)	22.9% (inactive)	31.3% (inactive)	-93.4% (active)	20.8% (inactive)	-57.7% (active)	40.8% (inactive)	14.5% (inactive)	22% (inactive)	39.4% (inactive)	74% (inactive)	69.1% (inactive)	53% (inactive)	91.1% (inactive)	90.1% (inactive)	18.2% (inactive)	68.8% (inactive)	71.2% (inactive)
